Results reported in PubChem BioAssay (Tox21).
Records with an inconclusive call do not appear. Calls of active or inactive are those of the source. The call rests on the fitted dose curve; in most records, active means well fitted activation curve with a large enough effect in the signal ratio in the repeat runs (not every such curve was filed as active); inconclusive means weak or mixed curves; inactive means flat fitted curve, though single readings scatter; the % refers to the signal ratio.

Test: qHTS assay to identify small molecule agonists of the TGF-beta/Smad signaling pathway (AID 1346859)
Conditions: SBE-bla HEK293T, TGF-beta/Smad beta-lactamase reporter, 5 h; series mostly up to 76.8 µM
From the text: U.S. Tox21 Program National Center for Advancing Translational Sciences [NCATS] NIH Chemical Genomics Center [NCGC] U.S. Environmental Protection Agency [EPA] National Institutes of Environmental Health Sciences [NIEHS] National Toxicology Program [NTP] U.S. Food and Drug Administration [FDA] Tox21 Assay Overview: Transforming growth factor beta (TGF-beta) superfamily consists of a large number of structurally related dimeric proteins that act as hormones or local mediators in regulating a wide range of biological functions. This superfamily includes TGF-betas themselves, the bone morphogenetic proteins (BMPs) and the activins. These ligands induce oligomerization of serine/threonine receptor kinases and phosphorylate the cytoplasmic signaling molecules of Smad protein family. CellSensor SBE-bla HEK 293T cell line (Life Technologies, Carlsbad, CA), responsive to TGF-beta was used to screen Tox21 10K compound library for identification of agonists/antagonists of the Smad signaling pathway. This cell line contains a beta-lactamase reporter gene under control of the Smad binding element (SBE) stably integrated into HEK 293T cells.
Tox21 Assay Protocol Summary: SBE-bla HEK 293T cells were dispensed at 4,000/well in 6 uL of assay medium into black wall/clear-bottom 1536-well plates using a Multidrop Combi (ThermoFisher Scientific, Waltham, MA) dispenser. After the assay plates were incubated at 37 C and 5% CO2 for an overnight, 23 nL of compounds dissolved in DMSO, positive controls or DMSO only was transferred to the assay plate by a Pintool station (Kalypsys, San Diego, CA). The assay plates were incubated at 37 C and 5% CO2 for 5 hr. One uL of LiveBLAzer B/G FRET substrate (Life Technologies) was added using a Flying Reagent Dispenser (Aurora Discovery, San Diego, CA) and the plates were incubated at room temperature for 2 hr. Fluorescence intensity (405 nm excitation, 460 nm and 530 nm emissions) was measured using an Envision plate reader (PerkinElmer, Shelton, CT).
On the % scale 0 is the no-effect control and ±100 the full control effect.

Row | SMILES | outcome | activation
1 | CCCCCCCCCCCCCCCCCCO | inactive | 
2 | CC1=NS(=O)(=O)c2cc(Cl)ccc2N1 | inactive | 
3 | Cc1ccc(-c2ncc(Cl)cc2-c2ccc(S(C)(=O)=O)cc2)cn1 | inactive | 
4 | CCCCCC(C)N (stereo not given) | inactive | 
5 | CCN(CC#N)c1cccc(C)c1 | inactive | 
6 | C=CCCCCCCCCC(=O)OCC | inactive | 
7 | CC(=O)c1cnccn1 | inactive | 
8 | CCOC(=O)c1cnc2c(cnn2CC)c1NN=C(C)C | inactive | 
9 | O=C(O)c1cn(C2CC2)c2cc(N3CCNCC3)c(F)cc2c1=O | inactive | 
10 | CCOC(=O)C(=O)CCCCCCl | inactive | 
11 | CCCc1ncc(C[n+]2ccccc2C)c(N)n1 | inactive | 
12 | CCN1CCOCC1 | inactive | 
13 | CC(C)(C)C(=O)Oc1ccc(S(=O)(=O)Nc2ccccc2C(=O)NCC(=O)O)cc1 | inactive | 
14 | NO | inactive | 
15 | CCCCS(=O)(=O)N[C@@H](Cc1ccc(OCCCCC2CCNCC2)cc1)C(=O)O | inactive | 
16 | CC(C)(CCC(=O)O)C(=O)O | inactive | 
17 | CC[N+](C)(CC)CCOC(=O)C1c2ccccc2Oc2ccccc21 | inactive | 
18 | CC1=NN(c2cccc(S(=O)(=O)O)c2)C(=O)C1 | inactive | 
19 | CC(CO)(CO)[N+](=O)[O-] | inactive | 
20 | NC(=O)NC1N=C([O][Al])NC1=O (stereo not given) | inactive | 

Row | SMILES | outcome | activation
21 | CCNS(=O)(=O)c1ccc(C)cc1 | inactive | 
22 | C[N+]12CCC(CC1)C(OC(=O)C(O)(c1ccccc1)c1ccccc1)C2 (stereo not given) | inactive | 
23 | CNCC(O)c1ccc(O)c(O)c1 (stereo not given) | inactive | 
24 | C=C[Si](OC(C)=O)(OC(C)=O)OC(C)=O | inactive | 
25 | O=S(=O)(O)c1cc(O)c(O)c(S(=O)(=O)O)c1 | inactive | 
26 | CCOc1ccc2nc(S(N)(=O)=O)sc2c1 | inactive | 
27 | Cc1coc2ccccc2c1=O | inactive | 
28 | COCCOCC(OC)OC | inactive | 
29 | O=C1c2ccccc2C(=O)c2cc(O)ccc21 | inactive | 
30 | Nc1ccccn1 | inactive | 
31 | Cc1cc(C)c(N=Nc2c(O)c(S(=O)(=O)O)cc3cc(S(=O)(=O)O)ccc23)cc1C |  | 0.0984% [at 6.97 µM] (inactive)
32 | c1ccc2sc(SN3CCOCC3)nc2c1 | inactive | 
33 | COc1ccc2cc1Oc1cc3c(cc1OC)CC[N+](C)(C)[C@H]3Cc1ccc(cc1)Oc1c(OC)c(OC)cc3c1[C@@H](C2)[N+](C)(C)CC3 | inactive | 
34 | C[C@H]1[C@H](NC(=O)/C(=N/OC(C)(C)C(=O)O)c2csc(N)n2)C(=O)N1S(=O)(=O)O (stereo in doubt) | inactive | 
35 | C=COCC1CCC(COC=C)CC1 (stereo not given) | inactive | 
36 | CC(C)NNC(=O)c1ccncc1 | inactive | 
37 | NCCCC(N)(C(=O)O)C(F)F (stereo not given) | inactive | 
38 | O=C(CO)[C@@H](O)[C@H](O)[C@H](O)CO | inactive | 
39 | CCCCCC(=O)OCCc1ccccc1 | inactive | 
40 | O=C(O)CCCC[P+](c1ccccc1)(c1ccccc1)c1ccccc1 | inactive | 
